Here are results for 10 molecules from PubChem BioAssay.

A short description of test [1]: SK-BR-3 cell growth inhibitors, pilot screen, 24 h, human (AID 572;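 active = viability at or below 10% of carrier control in both of two separate runs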;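 also: compound exposure lasted between 18 and 24 h rather than exactly 24 h; 100% = carrier-treated control wells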). The following applies: SK-BR-3 viability, CellTiter-Glo luminescence, at 10 µM, stronger effect = lower value.
The nature of test [2]: HUVEC growth inhibition – cell-based, human, primary screen (AID 575;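 active = viability at or below 30% in both replicate assays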;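 also: 100% = median of untreated cell wells with 0.1% DMSO on each plate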). Particulars: HUVEC proliferation, CellTiter-Glo luminescence, 72 h; at 10 µM; stronger effect = lower value.
The nature of test [3]: growth inhibitors of H69AR lung tumor, primary screen, human, duplicate replicates (AID 580;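 active = viability at or under a set limit in both replicates, limit being median viability minus 3 SD, cut at about 48% in these data, passing the limit was not always enough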;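 also: 100% = mean luminescence of untreated wells and 0% = no signal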). The following applies: H69AR lung tumor cells viability, ATP luminescence, 72 h; at 10 µM; stronger effect = lower value.
Test [4] can be described thus: reversal of MRP1-mediated doxorubicin resistance, pilot screen, H69AR cells, doxorubicin co-treatment (AID 601;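 active = viability loss from added drug above about 55%, and viability with drug at most 40%, in both replicates, limit read from the data, passing the limit was not always enough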). The following applies: CellTiter-Glo, 72 h, at 10 µM; for differential viability (reversal): stronger effect = higher value.
Test [5] is described as follows: 384-well plate pilot, post-Golgi transport modulator project, inhibition of yeast transport mutant growth (AID 636; in the data active = inhibition above about 31%). The following applies: absorbance 615 nm, about 18 h, stronger effect = higher value.
Test [6] is described as follows: growth suppression of yeast trafficking mutant, preliminary HTS, modulators of trafficking downstream of Golgi apparatus project, 1536-format plate, OD 615 nm (AID 637; in the data active = inhibition above about 30%). Particulars: yeast transport mutant growth, absorbance 615 nm, 18 h; stronger effect = higher value.
Test [7] is described as follows: OD615 S. cerevisiae growth inhibition, permissive medium, pilot counter-assay, permissive growth control for S. cerevisiae lifespan shortening project (AID 705;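 active = growth inhibition above 25% in both replicates, a cutoff set 3 SD above the mean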). The following applies: OD615, 24 h, at 10 µM, stronger effect = higher value.
The nature of test [8]: Restrictive medium S. cerevisiae growth inhibition, OD615, pilot screen of yeast lifespan reduction project, restrictive growth control (AID 706;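 active = growth inhibition above a set limit, 3 SD over mean compound inhibition, in both replicates, cut at about 43% in these data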;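 also: modified DeaD lifespan yeast strain shifted to restrictive glucose medium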). Particulars: OD615, 48 h, at 10 µM, stronger effect = higher value.
A short description of test [9]: viability gain of MRP-1-high H69AR cells under doxorubicin, pilot screen, MRP-1 activator project, CellTiter-Glo, duplicate (AID 807;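 active = viability increase at or above a cutoff of the median across tested compounds plus 3 SD, cut at about 8.5% in these data, passing the limit was not always enough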;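 also: compound pretreatment 18-22 h then 72 h combined with doxorubicin; 0% = doxorubicin alone and 100% = vehicle without doxorubicin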). Particulars: H69AR viability with doxorubicin, CellTiter-Glo luminescence; at 10 µM; stronger effect = higher value.
Test [10] is described as follows: growth suppression of beta-catenin knockout HCT116, pilot screen, human colon tumor cells (AID 823;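 active = cell viability at or below a set limit in both duplicate runs, the limit being the all-compound median minus 4 SD, cut at about 23% in these data, passing the limit was not always enough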;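 also: 0% = wells killed by 20 µM Hyamine and 100% = untreated DMSO cell wells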). Particulars: CellTiter-Glo, 60 h, at 10 µM, stronger effect = lower value.
A short description of test [11]: growth suppression of PTEN-deleted HCT116, pilot screen, cell-based, HCT116 clonal line, CellTiter-Glo (AID 824;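 active = viability at or below 27.92% in each of two runs, the all-compound median minus 4 SD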;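 also: 0% = 20 µM Hyamine control and 100% = vehicle cell control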). Particulars: 60 h, at 10 µM, stronger effect = lower value.
The nature of test [12]: inhibitors of the yeast RAM network, pilot screen, dse1pr::URA3 reporter, 5-FOA selection (AID 869;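 active = inhibition over a set limit, the all-compound mean plus 3 SD, in both replicate runs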;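 also: 0% = DMSO wells with no growth and 100% = 10 µM 1-NA-PP1 with full growth; RAM network block rescues cells from 5-FOA so hits raise OD615 growth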). The following applies: S. cerevisiae dse1pr::URA3 5-FOA growth, OD615, 2 d; at 10 µM; stronger effect = higher value; strain carries analog-sensitive mutant Cbk1 kinase.
The nature of test [13]: RAM signaling pathway blockade in yeast – S. cerevisiae, Pdr1DBD-CYC8 efflux-inhibited sensitized strain, primary screen (AID 1298).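 Also: 0% = DMSO untreated cells without growth and 100% = 10 µM 1-NA-PP1 full growth; higher means more yeast growth rescued from 5-FOA killing.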 The following applies: S. cerevisiae cbk1-as DSE1-URA3 strain, 5-FOA growth OD615, 2 d; at 50 µM; stronger effect = higher value.
Where [14] appears, read: H69AR cells + 2 uM doxorubicin, measured here: viability with 2 uM doxorubicin, stronger effect = lower value.
[15] abbreviates: H69AR cells, compound alone cytotoxicity.

Each structure is given as a SMILES string. Results filed as inconclusive are left out. The source made the active and inactive calls.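 The calls were made as follows, unless noted: active = RAM network inhibition above 8.4% in each of two replicates, 3 SD over the compound average; inconclusive = above 8.4% inhibition in only one replicate; inactive = 8.4% inhibition or less in each replicate.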

As to `O=C(COc1ccc(F)cc1)Nc1ccc(-n2cnnn2)cc1`, the viability in test [1] is 103% (inactive); in test [2], 107% (inactive); in test [3], 93.1% (inactive); in test [4] (setting [14]), 81.1%; in [4] (setting [15]), 93.1%; in test [10] it was 102% (inactive). In addition, the viability in [11] was 100% (inactive). The differential viability (reversal) in [4] (H69AR cells + 2 uM doxorubicin) was 12% (inactive). In addition, the inhibition in [5] is -4% (inactive); in test [6], -1.27% (inactive); in test [12] it was 0.61% (inactive). Moreover, the growth inhibition is 2.42% (inactive) in [7] and 2.31% (inactive) in test [8]. In addition, in test [9], the viability increase was 3.62% (inactive). In test [13], the RAM network inhibition was 0.57% (inactive).

In the case of `COc1cccc(C2C(C(=O)c3cccs3)=C(O)C(=O)N2CCCn2ccnc2)c1OC` (stereo not given), the viability in test [1] was 130% (inactive); in test [2], 102% (inactive); in [3] it was 109% (inactive); in [4] (setting [14]) it was 88.3%; in [4] (setting [15]) it was 109%; in test [10], 89.1% (inactive). Also, the viability in [11] was 89.5% (inactive). For the same molecule, in [4] (H69AR cells + 2 uM doxorubicin), the differential viability (reversal) was 20.9% (inactive). Further, the inhibition is -7.47% (inactive) in test [5], 3.09% (inactive) in [6] and 0.145% (inactive) in [12]. In addition, the growth inhibition in [7] is -6.37% (inactive); in [8] it was 1.34% (inactive). The viability increase in test [9] is -1.56% (inactive). Besides, in test [13], the RAM network inhibition was 0.92% (inactive).

For `COc1cc(-c2nc(-c3ccncc3)no2)cc(OC)c1OC`, the viability in test [1] was 100% (inactive); in [2], 101% (inactive); in test [3], 89.1% (inactive); in [4] (setting [14]) it was 88%; in test [4] (setting [15]), 89.1%; in test [10], 103% (inactive). Also, in test [11], the viability is 99.3% (inactive). For the same molecule, the differential viability (reversal) in test [4] (H69AR cells + 2 uM doxorubicin) was 1.12% (inactive). Moreover, the inhibition was -5.87% (inactive) in test [5], -2.18% (inactive) in [6] and 2.17% (inactive) in test [12]. For the same molecule, the growth inhibition in test [7] is -1.17% (inactive); in [8], 11.1% (inactive). Further, the viability increase in [9] was -2.77% (inactive). In addition, the RAM network inhibition in test [13] is 3.72% (inactive).

Consider `O=C(Cn1c(=O)sc2ccccc21)NCCOc1ccccc1F`, for which the viability in test [1] is 102% (inactive); in [2], 108% (inactive); in test [3], 99.4% (inactive); in [4] (setting [14]), 85.8%; in test [4] (setting [15]), 99.4%; in [10], 108% (inactive). The viability in test [11] was 98.4% (inactive). In [4] (H69AR cells + 2 uM doxorubicin), the differential viability (reversal) is 13.6% (inactive). In addition, the inhibition in [5] was -1.82% (inactive); in [6] it was -6.23% (inactive); in test [12], 1.38% (inactive). Moreover, the growth inhibition in [7] was 7.09% (inactive); in test [8] it was 11.1% (inactive). The viability increase in test [9] is -0.76% (inactive). In test [13], the RAM network inhibition is 10.5% (inactive).

With `O=C(CCn1[nH]c(=O)c2ccccc2c1=O)NCCO`, the viability in [1] is 78% (inactive); in [2], 118% (inactive); in test [3], 89.3% (inactive); in [4] (setting [14]) it was 91.9%; in [4] (setting [15]) it was 89.3%; in test [10], 102% (inactive). Further, in test [11], the viability was 102% (inactive). Also, the differential viability (reversal) in test [4] (H69AR cells + 2 uM doxorubicin) was -2.56% (inactive). Further, the inhibition in test [5] was -7.07% (inactive); in [6] it was -7.27% (inactive); in test [12], 0.26% (inactive). Also, the growth inhibition in [7] was -16.2% (inactive); in test [8], -13.6% (inactive). The viability increase in test [9] is -0.03% (inactive). Also, in test [13], the RAM network inhibition was 0.2% (inactive).

For the molecule `O=C(c1ccco1)c1nnn(Cc2ccccc2)c1-c1ccccc1`, the viability in [1] is 107% (inactive); in test [2] it was 102% (inactive); in test [3], 85.1% (inactive); in [4] (setting [14]) it was 81.7%; in test [4] (setting [15]), 85.1%; in [10], 93.5% (inactive). Further, in test [11], the viability was 99.1% (inactive). Further, in [4] (H69AR cells + 2 uM doxorubicin), the differential viability (reversal) is 3.42% (inactive). Also, the inhibition is -2.93% (inactive) in [5], -4.73% (inactive) in [6] and 2.21% (inactive) in [12]. The growth inhibition is -6.81% (inactive) in [7] and -8.41% (inactive) in test [8]. Further, the viability increase in test [9] was -2.38% (inactive). For the same molecule, the RAM network inhibition in test [13] is -0.25% (inactive).

Consider `Cc1ccc(C(=O)Nc2ccc(Cl)cn2)cc1S(=O)(=O)N1CCOCC1`, for which the viability in test [1] was 90% (inactive); in test [2], 78.3% (inactive); in test [3], 81.5% (inactive); in test [4] (setting [14]), 93%; in [4] (setting [15]), 81.5%; in test [10], 86.4% (inactive). For the same molecule, the viability in [11] is 79.9% (inactive). The differential viability (reversal) in test [4] (H69AR cells + 2 uM doxorubicin) was -11.5% (inactive). Moreover, the inhibition in test [5] is 0.39% (inactive); in [6], 5% (inactive); in [12], 1.39% (inactive). Besides, the figures for the growth inhibition in [7] and in [8] were -3.23% (inactive) and 0.715% (inactive), respectively. Moreover, the viability increase in test [9] is 1.52% (inactive). For the same molecule, the RAM network inhibition in [13] is 5.97% (inactive).

In the case of `O=C(/C=C/N1CCOCC1)c1ccc(-c2ccccc2)cc1`, the viability in test [1] was 104% (inactive); in [2], 81.8% (inactive); in test [3] it was 89.5% (inactive); in test [4] (setting [14]) it was 81.8%; in test [4] (setting [15]), 89.5%; in [10], 88.4% (inactive). Further, the viability in [11] was 80.6% (inactive). Moreover, the differential viability (reversal) in test [4] (H69AR cells + 2 uM doxorubicin) was 7.73% (inactive). Moreover, the inhibition in test [5] is -5.07% (inactive); in test [6], -2% (inactive); in test [12], -0.475% (inactive). Also, the growth inhibition in test [7] is 99.4% (active); in test [8], 100% (active). Besides, the viability increase in test [9] was -1.77% (inactive). In addition, the RAM network inhibition in test [13] was -1.36% (inactive).

`COc1ccccc1OCCNC(=O)c1cccs1`: the viability was 84% (inactive) in test [1]; 115% (inactive) in test [2]; 91.1% (inactive) in [3]; 81.6% in [4] (setting [14]); 91.1% in [4] (setting [15]); 97.9% (inactive) in [10]. Moreover, the viability in test [11] is 103% (inactive). Besides, the differential viability (reversal) in test [4] (H69AR cells + 2 uM doxorubicin) was 9.52% (inactive). For the same molecule, the inhibition is -3.33% (inactive) in test [5], -0.18% (inactive) in test [6] and 1.21% (inactive) in [12]. For the same molecule, the growth inhibition in test [7] was -6.5% (inactive); in test [8], 3.83% (inactive). For the same molecule, in [9], the viability increase was 0.85% (inactive). The RAM network inhibition in test [13] was 7.11% (inactive).

As to `O=C(Nc1ncc(Cc2ccccc2)s1)C1CCCO1` (stereo not given), the viability was 91.5% (inactive) in test [1]; 84.3% (inactive) in [2]; 103% (inactive) in test [3]; 92.2% in test [4] (setting [14]); 103% in test [4] (setting [15]); 103% (inactive) in test [10]. The viability in test [11] is 103% (inactive). Moreover, the differential viability (reversal) in [4] (H69AR cells + 2 uM doxorubicin) was 10.9% (inactive). Also, the inhibition in test [5] is -4.67% (inactive); in test [6], -9.34% (inactive); in test [12], 0.015% (inactive). The growth inhibition was -14.2% (inactive) in [7] and 3.14% (inactive) in test [8]. Moreover, in [9], the viability increase was 1.91% (inactive). Also, in test [13], the RAM network inhibition was -2.16% (inactive).
